{"source": "PubChem BioAssay (EPA / NIEHS)", "note": "Calls of active or inactive are those of the source. Rule for the calls: active = hit-call score of the fitted dose curve at least 0.9, where 1 is the maximum; inactive = score below 0.9."}
{"biological_target": "Estrogen receptor (Homo sapiens) (UniProt P03372)", "sequence (P03372 whole entry, looked up)": "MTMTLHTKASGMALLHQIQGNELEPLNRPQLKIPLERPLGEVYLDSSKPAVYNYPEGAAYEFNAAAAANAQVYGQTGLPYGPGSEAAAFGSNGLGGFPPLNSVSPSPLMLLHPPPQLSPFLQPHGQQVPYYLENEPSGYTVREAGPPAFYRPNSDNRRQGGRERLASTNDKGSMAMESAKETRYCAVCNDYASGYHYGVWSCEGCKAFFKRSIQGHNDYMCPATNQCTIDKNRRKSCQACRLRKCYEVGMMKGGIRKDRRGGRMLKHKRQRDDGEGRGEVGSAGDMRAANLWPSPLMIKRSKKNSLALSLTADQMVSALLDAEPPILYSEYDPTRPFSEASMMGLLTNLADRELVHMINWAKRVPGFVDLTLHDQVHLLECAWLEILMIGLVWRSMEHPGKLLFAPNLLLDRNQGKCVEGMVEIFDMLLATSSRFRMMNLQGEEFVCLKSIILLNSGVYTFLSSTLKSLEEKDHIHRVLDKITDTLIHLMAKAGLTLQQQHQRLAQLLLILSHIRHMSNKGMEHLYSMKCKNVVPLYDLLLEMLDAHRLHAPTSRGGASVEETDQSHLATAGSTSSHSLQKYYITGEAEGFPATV", "experiment": "OT_ERa_GFPERaERE_0480: Odyssey Thera (OT) 8-hour HeLa Transcription Induction Assay for Estrogen Receptor (AID 2283381)", "procedure": "OT_ERa_GFPERaERE_0480 is a cell-based, single-readout assay that uses HeLa, a human cervix cell line, with measurements taken at 8 hours after chemical dosing in a 384-well plate.OT_ERa_GFPERaERE_0480 is one of one assay component(s) measured or calculated from the OT_ERa_GFPERaERE_0480 assay. It is designed to make measurements of fluorescent protein induction, a form of inducible reporter, as detected with optical microscopy: fluorescence microscopy signals by Microscopy technology.Data from the assay component OT_ERa_GFPERaERE_0480 was analyzed into 1 assay endpoint. This assay endpoint, OT_ERa_EREGFP_0480, was analyzed in the positive analysis fitting direction relative to DMSO as the negative control and baseline of activity. Using a type of inducible reporter, measures of receptor for gain-of-signal activity can be used to understand the reporter gene at the pathway-level as they relate to the gene ESR1. Furthermore, this assay endpoint can be referred to as a primary readout, because the performed assay has only produced 1 assay endpoint. To generalize the intended target to other relatable targets, this assay endpoint is annotated to the nuclear receptor intended target family, where the subfamily is steroidal.\nAll assay endpoints are quantified using high content image analysis algorithms."}
{"smiles": "C1CCC(NC2CCCCC2)CC1", "outcome": "inactive"}
{"smiles": "CCC(C)(C)c1ccc(O)c(C(C)(C)CC)c1", "outcome": "inactive"}
{"smiles": "CCN1CCC2(CC1)COc1cc3c(cc12)N(C(=O)c1ccc(-c2ccc(-c4nnc(C)o4)cc2C)cc1)CC3", "outcome": "inactive"}
{"smiles": "CC(C)(C)c1cc(O)ccc1O", "outcome": "inactive"}
{"smiles": "CC1(C)Cc2cccc(O)c2O1", "outcome": "inactive"}
{"smiles": "CCCCCCCCSC(=O)Oc1cc(Cl)nnc1-c1ccccc1", "outcome": "inactive"}
{"smiles": "O=C(Cc1ccccc1)c1ccccc1", "outcome": "inactive"}
{"smiles": "Clc1nc(Cl)nc(Cl)n1", "outcome": "inactive"}
{"smiles": "CNC(=O)O/N=C/C(C)(C)S(C)=O", "note": "(stereo not given)", "outcome": "inactive"}
{"smiles": "CCC1(c2ccc(N)cc2)CCC(=O)NC1=O", "note": "(stereo not given)", "outcome": "inactive"}
{"smiles": "CC(C)(OO)c1ccccc1", "AC50": "35.3 µM (active)"}
{"smiles": "CC(C)c1cccc(C(C)C)c1O", "outcome": "inactive"}
{"smiles": "Cn1sc(Cl)cc1=O", "outcome": "inactive"}
{"smiles": "Cc1ccc(N)cc1Cl", "outcome": "inactive"}
{"smiles": "COP(=O)(OC)O/C(=C\\Cl)c1cc(Cl)c(Cl)cc1Cl", "outcome": "inactive"}
{"smiles": "O=C(NCO)NCO", "outcome": "inactive"}
{"smiles": "CCC(=O)C(CC(C)N(C)C)(c1ccccc1)c1ccccc1", "note": "(stereo not given)", "outcome": "inactive"}
{"smiles": "O=C1C(Cl)=C(Cl)C(=O)c2ccccc21", "outcome": "inactive"}
{"smiles": "CCOP(=S)(OCC)Oc1nc(Cl)c(Cl)cc1Cl", "outcome": "inactive"}
{"smiles": "O=C/C=C/c1ccccc1", "outcome": "inactive"}
{"smiles": "CCC[CH2][Sn]([CH2]CCC)([CH2]CCC)[O]C(=O)c1ccccc1", "outcome": "inactive"}
{"smiles": "Cl/C=C\\C[N+]12CN3CN(CN(C3)C1)C2", "AC50": "82.2 µM (active)"}
{"smiles": "CNC", "outcome": "inactive"}
{"smiles": "N#CN=C(N)N", "outcome": "inactive"}
{"smiles": "O=[N+]([O-])c1ccc(O)c([N+](=O)[O-])c1", "outcome": "inactive"}
{"smiles": "[O-][Cl+2]([O-])O", "outcome": "inactive"}
{"smiles": "CC(C)(c1ccccc1)c1ccc(O)c(C(C)(C)c2ccccc2)c1", "outcome": "inactive"}
{"smiles": "Fc1ccc(C2(Cn3cncn3)OC2c2ccccc2Cl)cc1", "note": "(stereo not given)", "outcome": "inactive"}
{"smiles": "Cl/C=C/Cl", "outcome": "inactive"}
{"smiles": "CC(=O)C=C(C)C", "AC50": "7.47 µM (active)"}
{"smiles": "CC(C#N)CCC#N", "note": "(stereo not given)", "outcome": "inactive"}
{"smiles": "NC(=O)O", "outcome": "inactive"}
{"smiles": "CC(=O)c1cc(C(C)(C)C)cc2c1CCC2(C)C", "outcome": "inactive"}
{"smiles": "CC(C)C1CCC(Cc2ccc(Cl)cc2)C1(O)Cn1cncn1", "note": "(stereo not given)", "outcome": "inactive"}
{"smiles": "c1cc[c]([Hg][c]2ccccc2)cc1", "outcome": "inactive"}
{"smiles": "ClC1(Cl)C2(Cl)C3(Cl)C4(Cl)C(Cl)(Cl)C5(Cl)C3(Cl)C1(Cl)C5(Cl)C24Cl", "note": "(stereo not given)", "outcome": "inactive"}
{"smiles": "CCOC(=O)Nc1cccc(OC(=O)Nc2ccccc2)c1", "outcome": "inactive"}
{"smiles": "COP(=O)(OC)OC", "outcome": "inactive"}
{"smiles": "CC(=O)[O][Hg][c]1ccccc1", "AC50": "4.11 µM (active)"}
{"smiles": "COP(=S)(OC)Oc1ccc(Sc2ccc(OP(=S)(OC)OC)cc2)cc1", "outcome": "inactive"}
